Test results published in PubChem BioAssay (NCI).
The panel holds about 83,000 compounds, 20% with a hit somewhere; the sample as a whole holds those more often.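 Method: cells in 96-well plates; compound added at one concentration; 48 h incubation; percent growth measured; values under 10 scored active.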 Calls of active or inactive are those of the source.

These molecules were tested on SK-MEL-5 melanoma (assay: NCI-60 one-dose screen, 48 h (100 = growth as untreated, 0 = no growth, -100 = all killed)). Settings: 10 µM unless noted.
In the case of `N#CC1=C2NCCCNc3oc(nc3C#N)Cc3ccccc3CC(=N1)O2`, the growth is reported as 99.1% (inactive).
With `COc1ccccc1/C=C1\Oc2ccc(O)c(O)c2C1=O` the growth was 99% (inactive).
For `COc1ccc(NC2=C(Br)C(=O)C(C)=C(C)C2=O)cc1OC`, the growth was 69.7% (inactive).
In the case of `O=C(Nc1ccc(N=Cc2c(O)[nH]c3ccccc23)cc1)Nc1ccc(S(=O)(=O)Nc2ncccn2)cc1`, the growth is reported as 100% (inactive).
`NC(=O)c1c(NC(=O)c2ccc(C(F)(F)F)cc2)sc2c1CCC(=O)C2` was tested, and the growth was -27.2% (active).
`O=C(/C=C/c1cccc(Br)c1)c1cccc(OCCCCOc2cccc(C(=O)/C=C/c3cccc(Br)c3)c2)c1` was tested, and the growth was 99.4% (inactive).
`O=C(CCCCCCNC(=O)c1csc(Br)n1)NO` was tested, and the growth was 17.7% (inactive).
In the case of `CC1CC(=O)C2=C(C1)Nc1ccc(Br)cc1CC2c1c[nH]c2ccc(Br)cc12` (stereo unspecified), the growth is reported as 66.1% (inactive).
With `C#CCN(C)CCCOc1ccc(NCc2ccc(C(=O)NO)cc2)cc1Cl` the growth was 9.67% (active).
For `CC(=O)Nc1nc(C)c(-c2csc(Nc3ccccc3)n2)s1`, the growth was 9.06% (active).
With `Cc1csc(/N=C(N)/N=C(\N)c2cccc(C#N)c2)n1` the growth was 85.7% (inactive).
`Clc1cccc(/C=N/Nc2nc(N/N=C/c3cccc(Cl)c3)nc(N3CCCCC3)n2)c1` was tested, and the growth was 80.6% (inactive).
For `O=C1[C@H]2Cc3c([nH]c4ccccc34)[C@H](c3ccc(Br)cc3)N2C(=O)CN1C1CCN(CC2CCCCC2)CC1`, the growth was 69.6% (inactive).
For `Cc1[nH]c(C(=O)Nc2ccc(C(=O)NCC3CCNCC3)cc2OC(C)C)c(Cl)c1Cl`, the growth was 95.9% (inactive).
For `CCN(CC)S(=O)(=O)c1ccc(-c2nc(C(Cl)Cl)nc3cc(-c4ccc(F)cc4)nn23)cc1`, the growth was 83.3% (inactive).
With `C/C(=N/N)c1nnn(-c2ccc(Br)cc2)c1C` the growth was 99.6% (inactive).
`CC1=C(C)C(=O)C(Nc2cccc(C)c2)=C(Br)C1=O` was tested, and the growth was 90.5% (inactive).
In the case of `Cc1ccc(C(=O)Nc2ccc(CNCCN3CCNCC3)c(C(F)(F)F)c2)cc1C#Cc1cnc2cccnn12`, the growth is reported as -87.1% (active).

What follows are molecules tested on UACC-62 melanoma in the same assay as above. Settings: 10 µM unless noted.
With `C#C[C@]1(O)CC[C@H]2[C@@H]3CC=C4c5sc(Nc6cc(C)cc(C)c6)nc5CC[C@]4(C)[C@H]3CC[C@@]21C` the growth was -16.4% (active).
For `CCCC[n+]1ccc(SCC(=O)n2ccc3ccccc32)c2ccccc21`, the growth was 77.7% (inactive).
With `CC(C)(C)c1cc(NC(=O)Nc2ccc(-c3cn4c5c(sc4n3)CCc3cn(CCCN4CCCCC4)cc3-5)cc2)no1` the growth was 98% (inactive).
`CCCCCCNC(=O)Oc1ccc(/C(=C(/C)c2ccc(OC)cc2)c2ccc(OCCN3CCCCCC3)cc2)cc1` was tested, and the growth was 5.76% (active).
For `Cn1cc(-c2cc3ncnc(Nc4ccc(CC(=O)Nc5nc(C(C)(C)C)cs5)cc4)c3s2)cn1`, the growth was 40.3% (inactive).
In the case of `O=C(CCCCCC/C=C\c1csc(Br)n1)NO`, the growth is reported as 74.5% (inactive).
With `COc1ccc(C(=O)c2c(N)c(C#N)cn2-c2ccc(Cl)cc2Cl)cc1` the growth was 89.6% (inactive).
With `Cc1ccc2c(n1)C(=O)C(Cl)=C(Nc1cccc(C(F)(F)F)c1)C2=O` the growth was 97.6% (inactive).
For `O=C1[C@H]2Cc3c([nH]c4ccccc34)[C@H](c3ccc(Cl)cc3)N2C(=O)CN1C1CCN(CC2CCCCC2)CC1`, the growth was 93.4% (inactive).
With `COc1ccc(/C=N/NC(=O)c2c(N)nn(C)c2Nc2ccccc2)cc1` the growth was 23.7% (inactive).
`Fc1ccc2nc(-c3cnn4cccnc34)sc2c1` was tested, and the growth was 75.4% (inactive).
`O=C(/C=C/c1cccc(F)c1)c1cccc(OCCCCOc2cccc(C(=O)/C=C/c3cccc(F)c3)c2)c1` was tested, and the growth was 94.8% (inactive).
In the case of `O=C(COc1ccc(/C=C2\C(=O)Nc3ccc(Cl)cc32)cc1)Nc1ccc(Cl)cc1`, the growth is reported as 27.8% (inactive).
In the case of `O=C(Nc1cccc(Cl)c1)Nc1nc2cc([N+](=O)[O-])ccc2o1`, the growth is reported as 29.1% (inactive).
`COc1ccc(NC(=O)CCCCCCNC(=O)C(O)(O)C(F)(F)F)cc1` was tested, and the growth was 17.4% (inactive).
With `CC(=O)N(O)CCCCCNC(=O)CCC(=O)N(O)CCCCCNC(=O)CCC(=O)N(O)CCCCCN(CCCCCCCCCC[P+](c1ccccc1)(c1ccccc1)c1ccccc1)CCCCCCCCCC[P+](c1ccccc1)(c1ccccc1)c1ccccc1` the growth was -10.6% (active).
`Cc1cc(Br)ccc1-n1cc(C#N)c(N)c1C(=O)c1ccc(Br)cc1` was tested, and the growth was 94.3% (inactive).
For `CN(C)S(=O)(=O)c1ccc(-c2nc(C(Cl)Cl)nc3cc(-c4ccccc4)nn23)cc1`, the growth was 11.7% (inactive).
